Molecules are shown by their SMILES. Where a name gives a salt, the structure may show the parent alone. ± gives the standard deviation of the averaged measurements.

Common to all, as to assay: growth (OD600 after 10 h); higher = more growth (less inhibition)
Experiment [1] has as its system E. coli TESEC Alr+ wild-type control. Particulars: compound 0.1 mM; raw OD600 reference: median of DMSO wells 0.241, cell-free background 0.041. As for the experimental part: (§1)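 TESEC Mtb Alr E. coli, or the Alr+ wild-type control, in 384-well plates with Prestwick library compounds at 0.1 mM and 1% DMSO, across arabinose induction levels of 1E3 to 1E7 nM. Growth is read as OD600 after 10 h at 37 °C in triplicate biological replicates.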

Experiment [2] has as its system E. coli TESEC Mtb Alr. Particulars: compound 0.1 mM. The method, then:
as §1

The test system of a further experiment is E. coli TESEC Mtb Asd. Particulars: compound 0.1 mM. The method, then:
(§2)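 TESEC E. coli strains in which the native enzyme is deleted and replaced by arabinose-inducible Mtb Asd, DapB, CysH or TrpD, each grown in its selective medium. Strains were screened against the Prestwick library at 0.1 mM and 1% DMSO in 384-well format at low and high arabinose induction. Growth is read as OD600 after 10 h in triplicate.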

Experiment [3] concerns E. coli TESEC Mtb Alr. Particulars: compound 0.1 mM. As for the experimental part: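 TESEC Mtb Alr E. coli (ΔaraC ΔtolC ΔentC Δalr ΔdadX, arabinose-inducible Mtb Alr) or the Alr+ wild-type control strain, grown in defined M9-fructose medium without D-alanine in 96-well plates with Prestwick library compounds at 0.1 mM and 1% DMSO. Low Alr induction is 0.1 µM arabinose and high induction is 10 mM arabinose.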
The source holds these as a separate data set.

The next experiment deals with E. coli TESEC Mtb DapB. Particulars: compound 0.1 mM. As for the experimental part: as §2
The mark [4] stands for this setting: arabinose 1000 nM, raw OD600 reference: median of DMSO wells 0.294, cell-free background 0.041.
Setting [5] is: arabinose 10000 nM, raw OD600 reference: median of DMSO wells 0.264, cell-free background 0.041.
The mark [6] stands for this setting: arabinose 100000 nM, raw OD600 reference: median of DMSO wells 0.201, cell-free background 0.041.
[7] abbreviates: arabinose 1000000 nM, raw OD600 reference: median of DMSO wells 0.193, cell-free background 0.041.
[8] abbreviates: arabinose 10000000 nM, raw OD600 reference: median of DMSO wells 0.146, cell-free background 0.041.
Setting [9] is: arabinose induction (level): High, raw OD600 reference: median of DMSO wells 0.331, cell-free background 0.041.
Where [10] appears, read: arabinose induction (level): Low, raw OD600 reference: median of DMSO wells 0.417, cell-free background 0.041.
[11] abbreviates: arabinose 100 nM, raw OD600 reference: median of DMSO wells 0.413, cell-free background 0.052.
The mark [12] stands for this setting: arabinose 10000000 nM, raw OD600 reference: median of DMSO wells […], cell-free background 0.052.
[13] abbreviates: arabinose induction (level): High, raw OD600 reference: median of DMSO wells […], cell-free background 0.041.
Setting [14] is: arabinose induction (level): Low, raw OD600 reference: median of DMSO wells 0.227, cell-free background 0.041.

Consider `CNC(=O)Oc1ccc2c(c1)[C@]1(C)CCN(C)[C@@H]1N2C` [Eserine hemisulfate salt], for which the growth is 0.229 ± 0.0049 in experiment [1]; 0.289 ± 0.0076 in the experiment with E. coli TESEC Mtb Alr [2] (setting [4]); 0.251 ± 0.003 in the experiment with E. coli TESEC Mtb Alr [2] (setting [5]); 0.203 ± 0.025 in the experiment on E. coli TESEC Mtb Alr [2] (setting [6]); 0.184 ± 0.0065 in the experiment on E. coli TESEC Mtb Alr [2] (setting [7]); 0.139 ± 0.008 in the experiment with E. coli TESEC Mtb Alr [2] (setting [8]). Also, the growth in the experiment with E. coli TESEC Mtb Asd (setting [9]) turned out to be 0.328 ± 0.037; in the experiment on E. coli TESEC Mtb Asd (setting [10]), 0.408 ± 0.048; with E. coli TESEC Mtb Alr [3] (setting [11]), 0.409 ± 0.017; in the experiment with E. coli TESEC Mtb Alr [3] (setting [12]), 0.366 ± 0.01.
Turning to `CC[N+]1(C)CCCC(OC(=O)C(O)(c2ccccc2)c2ccccc2)C1` (centres undefined) [Pipenzolate bromide], the growth in experiment [1] worked out at 0.217 ± 0.0052; in the experiment with E. coli TESEC Mtb Asd (setting [9]), 0.299 ± 0.035; in the experiment on E. coli TESEC Mtb Asd (setting [10]), 0.469 ± 0.025; in the experiment on E. coli TESEC Mtb DapB (setting [13]), 0.234 ± 0.013; with E. coli TESEC Mtb DapB (setting [14]) it was 0.263 ± 0.058; in the experiment on E. coli TESEC Mtb Alr [3] (setting [11]), 0.409 ± 0.023. Besides, the growth in the experiment on E. coli TESEC Mtb Alr [3] (setting [12]) amounted to 0.348 ± 0.025.
For `Fc1ccc(C(OCCN2CCN(CCCc3ccccc3)CC2)c2ccc(F)cc2)cc1`, the growth was determined as 0.0433 ± 0.0027 in experiment [1]; 0.0464 ± 0.00055 in the experiment with E. coli TESEC Mtb Asd (setting [9]); 0.04613 ± 0.00046 with E. coli TESEC Mtb Asd (setting [10]); 0.0461 ± 0.00026 in the experiment on E. coli TESEC Mtb DapB (setting [13]); 0.0459 ± 0.00085 with E. coli TESEC Mtb DapB (setting [14]); 0.235 ± 0.15 in the experiment with E. coli TESEC Mtb Alr [3] (setting [11]). The same compound yielded a growth in the experiment on E. coli TESEC Mtb Alr [3] (setting [12]) of 0.0503 ± 0.0006.
With `C[C@]12CC[C@H](O)C[C@H]1CC[C@@H]1[C@@H]2CC[C@]2(C)[C@@H](C3=CC(=O)OC3)CC[C@]12O` [Digitoxigenin], the growth was 0.147 ± 0.0028 in experiment [1]; 0.197 ± 0.0049 in the experiment with E. coli TESEC Mtb Alr [2] (setting [4]); 0.251 ± 0.0094 in the experiment with E. coli TESEC Mtb Alr [2] (setting [5]); 0.117 ± 0.0044 with E. coli TESEC Mtb Alr [2] (setting [6]); 0.0923 ± 0.0033 in the experiment on E. coli TESEC Mtb Alr [2] (setting [7]); 0.126 ± 0.0021 with E. coli TESEC Mtb Alr [2] (setting [8]). The growth was 0.154 ± 0.0042 with E. coli TESEC Mtb Asd (setting [9]), 0.289 ± 0.096 in the experiment on E. coli TESEC Mtb Asd (setting [10]), 0.41 ± 0.0093 in the experiment with E. coli TESEC Mtb Alr [3] (setting [11]) and 0.227 ± 0.01 in the experiment on E. coli TESEC Mtb Alr [3] (setting [12]).
For `CN1[C@@H]2C[C@@H](OC(=O)[C@H](CO)c3ccccc3)C[C@H]1[C@@H]1O[C@@H]12` [Scopolamine hydrochloride], the growth came to 0.252 ± 0.0082 in experiment [1]; 0.321 ± 0.023 in the experiment with E. coli TESEC Mtb Alr [2] (setting [4]); 0.292 ± 0.011 with E. coli TESEC Mtb Alr [2] (setting [5]); 0.207 ± 0.012 with E. coli TESEC Mtb Alr [2] (setting [6]); 0.182 ± 0.0041 in the experiment on E. coli TESEC Mtb Alr [2] (setting [7]); 0.157 ± 0.0084 with E. coli TESEC Mtb Alr [2] (setting [8]). The growth with E. coli TESEC Mtb Asd (setting [9]) was found to be 0.469 ± 0.011; in the experiment with E. coli TESEC Mtb Asd (setting [10]), 0.453 ± 0.025; in the experiment with E. coli TESEC Mtb Alr [3] (setting [11]) it was 0.408 ± 0.016; in the experiment with E. coli TESEC Mtb Alr [3] (setting [12]), 0.36 ± 0.01.
For the compound `Oc1ccc2c3c1O[C@H]1[C@@H](O)CC[C@@]4(O)[C@@H](C2)N(CC2CCC2)CC[C@]314` [Nalbuphine hydrochloride], the growth came to 0.233 ± 0.0039 in experiment [1]; 0.262 ± 0.028 with E. coli TESEC Mtb Alr [2] (setting [4]); 0.2664 ± 0.0015 in the experiment on E. coli TESEC Mtb Alr [2] (setting [5]); 0.183 ± 0.024 in the experiment with E. coli TESEC Mtb Alr [2] (setting [6]); 0.1753 ± 0.0013 in the experiment on E. coli TESEC Mtb Alr [2] (setting [7]); 0.135 ± 0.0094 in the experiment with E. coli TESEC Mtb Alr [2] (setting [8]). Moreover, the growth in the experiment with E. coli TESEC Mtb Asd (setting [9]) came out at 0.381 ± 0.095; with E. coli TESEC Mtb Asd (setting [10]) it was 0.453 ± 0.036; in the experiment on E. coli TESEC Mtb Alr [3] (setting [11]), 0.4293 ± 0.0018; in the experiment with E. coli TESEC Mtb Alr [3] (setting [12]), 0.351 ± 0.015.
Take `CCCC(C)(COC(N)=O)COC(=O)NC(C)C` (centres undefined) [Carisoprodol]: the growth stood at 0.237 ± 0.008 in experiment [1]; 0.287 ± 0.011 in the experiment with E. coli TESEC Mtb Alr [2] (setting [4]); 0.283 ± 0.0077 with E. coli TESEC Mtb Alr [2] (setting [5]); 0.211 ± 0.014 in the experiment with E. coli TESEC Mtb Alr [2] (setting [6]); 0.198 ± 0.0098 with E. coli TESEC Mtb Alr [2] (setting [7]); 0.142 ± 0.0024 with E. coli TESEC Mtb Alr [2] (setting [8]). The growth in the experiment on E. coli TESEC Mtb Asd (setting [9]) is 0.268 ± 0.02; with E. coli TESEC Mtb Asd (setting [10]), 0.322 ± 0.083; in the experiment with E. coli TESEC Mtb Alr [3] (setting [11]), 0.403 ± 0.01; with E. coli TESEC Mtb Alr [3] (setting [12]), 0.341 ± 0.015.
`CC(N)C(O)c1ccccc1` (centres undefined) [Phenylpropanolamine hydrochloride]: the growth was 0.26 ± 0.0031 in experiment [1]; 0.399 ± 0.022 in the experiment on E. coli TESEC Mtb Asd (setting [9]); 0.433 ± 0.067 with E. coli TESEC Mtb Asd (setting [10]); 0.404 ± 0.016 in the experiment on E. coli TESEC Mtb Alr [3] (setting [11]); 0.345 ± 0.015 with E. coli TESEC Mtb Alr [3] (setting [12]).

For the origin of these results see the supplement of paper PMC9262897, “Low-cost anti-mycobacterial drug discovery using engineered E. coli” (Nature Communications, 2022).
